Results filed as inconclusive are left out. Calls of active or inactive are those of the source. Rule for the calls: active = hit-call score of the fitted dose curve at least 0.9, where 1 is the maximum; inconclusive = response in the unintended direction; inactive = score below 0.9.
molecular target: Androgen receptor (Homo sapiens) (UniProt P10275); assay: ATG_AR_TRANS: Attagene TRANS-FACTORIAL HepG2 Assay for human Androgen Receptor (AR) (AID 2282973); conditions: HepG2 Attagene TRANS-FACTORIAL AR reporter transcription
Sequence (P10275 whole entry, looked up, the tested form may be a part): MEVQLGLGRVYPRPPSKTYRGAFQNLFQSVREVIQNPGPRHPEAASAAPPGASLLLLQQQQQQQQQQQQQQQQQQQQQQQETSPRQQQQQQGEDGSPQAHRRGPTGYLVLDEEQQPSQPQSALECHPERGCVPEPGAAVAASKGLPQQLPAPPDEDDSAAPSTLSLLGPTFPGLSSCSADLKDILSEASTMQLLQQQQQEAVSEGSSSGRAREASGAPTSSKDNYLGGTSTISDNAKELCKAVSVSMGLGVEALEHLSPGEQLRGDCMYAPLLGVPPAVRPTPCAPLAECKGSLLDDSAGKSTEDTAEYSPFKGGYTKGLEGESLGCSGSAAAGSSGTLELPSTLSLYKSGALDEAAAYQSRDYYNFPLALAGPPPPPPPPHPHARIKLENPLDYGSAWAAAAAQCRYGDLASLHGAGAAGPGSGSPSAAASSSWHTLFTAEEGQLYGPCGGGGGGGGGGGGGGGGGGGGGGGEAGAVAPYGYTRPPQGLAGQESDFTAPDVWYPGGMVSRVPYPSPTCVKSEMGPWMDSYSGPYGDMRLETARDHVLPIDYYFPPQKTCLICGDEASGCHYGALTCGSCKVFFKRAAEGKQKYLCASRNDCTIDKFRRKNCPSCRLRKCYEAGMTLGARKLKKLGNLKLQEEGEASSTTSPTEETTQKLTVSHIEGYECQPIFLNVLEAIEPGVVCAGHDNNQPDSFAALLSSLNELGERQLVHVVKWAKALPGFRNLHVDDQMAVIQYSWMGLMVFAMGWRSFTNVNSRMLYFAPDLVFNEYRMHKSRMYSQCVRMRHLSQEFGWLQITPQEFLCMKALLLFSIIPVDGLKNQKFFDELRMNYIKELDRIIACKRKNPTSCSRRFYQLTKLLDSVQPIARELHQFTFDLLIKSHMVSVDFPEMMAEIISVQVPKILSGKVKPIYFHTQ
Outline: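 Chimeric nuclear receptor–Gal4 activity was assessed in human HepG2 hepatocytes after 24 h chemical dosing. Induced reporter mRNA was detected via labelled RT-PCR fragments on capillary electrophoresis, and gain of signal was analysed against DMSO.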

outcome, inactive:
FC(F)C(F)(F)COCC1CO1 (stereo not given)
CN(CCO)S(=O)(=O)C(F)(F)C(F)(F)C(F)(F)C(F)(F)C(F)(F)C(F)(F)C(F)(F)C(F)(F)F
C[N+](C)(C)CCCNS(=O)(=O)C(F)(F)C(F)(F)C(F)(F)C(F)(F)C(F)(F)C(F)(F)C(F)(F)C(F)(F)F
CCO[Si](CCC(F)(F)C(F)(F)C(F)(F)C(F)(F)C(F)(F)C(F)(F)F)(OCC)OCC
OCC(O)CC(F)(F)C(F)(F)C(F)(F)C(F)(F)F (stereo not given)
OCC(F)(F)C(F)(F)C(F)(F)C(F)F
O=C(O)C(F)(OC(F)(F)C(F)(OC(F)(F)C(F)(F)C(F)(F)F)C(F)(F)F)C(F)(F)F (stereo not given)
FC(F)(F)C(F)(F)C(F)(F)N(C(F)(F)C(F)(F)C(F)(F)F)C(F)(F)C(F)(F)C(F)(F)F
C=CC(=O)OCC(F)(F)C(F)(F)C(F)(F)C(F)(F)COC(=O)C=C
O=S(=O)(OCC(F)F)C(F)(F)F
C[Si](Cl)(Cl)CCC(F)(F)C(F)(F)C(F)(F)C(F)(F)C(F)(F)C(F)(F)F
OC(O)(C(F)C(O)(O)C(F)(F)F)C(F)(F)F
O=C(O)C(F)(F)C(F)(F)C(F)(F)C(F)(F)C(F)(F)C(F)(F)C(F)(F)C(F)(F)C(F)(F)C(F)(F)C(F)(F)C(F)(F)C(F)(F)F
O=S(=O)(O)C(F)(F)C(F)(F)C(F)(F)C(F)(F)C(F)(F)C(F)(F)C(F)(F)F
OCC(F)(F)C(F)(F)C(F)(F)C(F)(F)C(F)(F)C(F)F
NS(=O)(=O)C(F)(F)C(F)(F)C(F)(F)C(F)(F)C(F)(F)C(F)(F)F
OCCCCC(F)(F)C(F)(F)C(F)(F)C(F)(F)F
O=C(O)C(F)(F)C(F)(F)C(F)(F)C(F)(F)F
FC1CC(F)(F)C(F)(F)C1(F)F (stereo not given)
CCN(CCO)S(=O)(=O)C(F)(F)C(F)(F)C(F)(F)C(F)(F)C(F)(F)C(F)(F)C(F)(F)C(F)(F)F
FC(F)(F)C(F)(F)C(F)(F)CI
O=C(O)C(F)(F)C(F)(F)C(F)(F)C(F)(F)C(F)(F)C(F)(F)C(F)(F)C(F)(F)Cl
O=C(CC(=O)C(F)(F)C(F)(F)C(F)(F)F)c1cccs1
CO[Si](C)(CCC(F)(F)C(F)(F)C(F)(F)C(F)(F)C(F)(F)C(F)(F)F)OC
O=P(O)(O)CCC(F)(F)C(F)(F)C(F)(F)C(F)(F)C(F)(F)C(F)(F)C(F)(F)C(F)(F)F
NC(=O)C(F)(F)C(F)(F)C(F)(F)C(F)(F)C(F)(F)C(F)(F)C(F)(F)F
O=C(O)C(F)(F)C(F)(F)OC(F)(F)F
O=C(Cl)C(F)(F)C(F)(F)C(F)(F)C(=O)Cl
OCCCC(F)(F)C(F)(F)C(F)(F)F
FC(F)(F)C(F)(F)C(F)(F)C(F)(F)C(F)(F)CCI
FC(F)(F)C(F)(F)C(F)(F)CC1CO1 (stereo not given)
O=C(O)C(F)(OC(F)(F)C(F)(OC(F)(F)C(F)(OC(F)(F)C(F)(F)C(F)(F)F)C(F)(F)F)C(F)(F)F)C(F)(F)F (stereo not given)
FC(F)(F)C(F)(F)C(F)(F)C(F)(F)C(F)(F)C(F)(F)C(F)(F)C(F)(F)CCS
C=CC(=O)OCC(F)(F)C(F)(F)C(F)(F)C(F)(F)C(F)(F)C(F)(F)C(F)(F)F
OCC(F)(F)C(F)(F)C(F)(F)F
FC(F)(F)C(F)(F)C(F)(F)C(F)(F)C(F)(F)C(F)(F)CC[Si](Cl)(Cl)Cl
FC(F)=C(F)C(F)(F)C(F)(F)C(F)(F)C(F)(F)C(F)(F)C(F)(F)F
FC(F)(F)COC(OCC(F)(F)F)OCC(F)(F)F
NC(=O)C(F)(F)C(F)(F)C(F)(F)C(F)F
NC(=O)C(F)(F)C(F)(F)C(F)(F)C(F)(F)C(N)=O

From PubChem BioAssay (EPA / NIEHS)
